In the library only some 4% were active in any assay of this set; here they are far more common.
tim23-1 inh – tim23-1 yeast growth inhibition; S. cerevisiae tim23-1 growth, BacTiter-Glo luminescence, 24 h; inhibition, % at 20 µM; 330,000 tested, 1.3% active; AID 463212;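 active = growth inhibition of the mutant yeast at or above 50%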;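 note: temperature-sensitive mutant grown at 25 °C; plate controls were DMSO-treated mutant yeast for no effect and medium wells lacking yeast for full effect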
NALP1 inh – inhibitors of NALP1 inflammasome in yeast | S. cerevisiae NALP1/ASC/caspase-1 growth, X-gal OD620, 72 h | inhibition, % at 10 µM | 280,000 tested, 0.61% active | AID 2071; in the data active = inhibition mostly above about 24%, no sharp cut-off; inactive = mostly below about 32%
tim10-1 inh – tim10-1 yeast growth inhibition; S. cerevisiae tim10-1 ts strain growth, BacTiter-Glo, 24 h; inhibition, % at 20 µM; 330,000 tested, 2.2% active;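 active = inhibition of at least 40%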;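 note: mutant grown at 25 °C; 0% = DMSO wells with yeast and 100% = wells holding no yeast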
NLRP3 yeast inh – blocks the NALP3 inflammasome reconstituted in yeast; inhibition, % at 10 µM; Yeast reconstituted NLRP3/ASC/caspase-1, beta-gal luminescence, 24 h; 330,000 tested, 0.39% active; AID 2825;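 active = inhibition of 50% or more; inactive = inhibition below 50%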;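 note: plate controls were induced DMSO wells for no effect and uninduced yeast grown without galactose for full effect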
TIM10 inh – inhibits growth of TIM10 yeast strain. S. cerevisiae TIM10 strain growth, BacTiter-Glo luminescence, 24 h. 330,000 tested, 1.4% active. AID 463195. inhibition, % at 10 µM;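 active = inhibition of 40% or more at the single tested concentration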;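 note: wild-type TIM10 isogenic control strain grown at permissive 25 °C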
NALP3 yeast conf – confirmation of NALP3 inhibitors in yeast | shares compounds with NLRP3 yeast inh | yeast expressing human NALP3, luminescence | inhibition, % at 10 µM | 1,300 tested, 81% active | AID 435006; in the data active = inhibition above about 48%
Casp1 ASC ctr – active in yeast caspase-1-ASC counter-screen for NALP3 inhibitors; AID 488784; inhibition, % at 10 µM; yeast expressing Caspase-1-ASC, luminescence counter screen; shares compounds with NLRP3 yeast inh; 1,000 tested, 66% active
NALP3 retest – yeast NALP3 inhibition, confirmed on retest; AID 488794; inhibition, % at 10 µM; shares compounds with NLRP3 yeast inh; yeast expressing human NALP3, luminescence read-out; 1,000 tested, 53% active
tim10-1 conf – confirmation of tim10-1 mutant yeast growth inhibitors | S. cerevisiae tim10-1 ts strain growth, BacTiter-Glo, 24 h | 7,400 tested, 56% active | shares compounds with tim10-1 inh | inhibition, % at 20 µM;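 active = inhibition of yeast growth at or above a set limit in either of two repeat tests at 20 µM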;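 note: tim10-1 mutant grown at permissive 25 °C to find synthetic lethal compounds; 0% = DMSO yeast wells and 100% = medium wells without yeast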
Starred values were filed as active, the others as inactive; / = no result given. Cut-off read from the data, not from the text of the source, unless noted: active = inhibition above about 50%; inactive = the rest.

SMILES	tim23-1 inh	NALP1 inh	tim10-1 inh	NLRP3 yeast inh	TIM10 inh	NALP3 yeast conf	Casp1 ASC ctr	NALP3 retest	others
N#CC1(NC(=O)CN2c3cccc4cccc(c34)S2(=O)=O)CCCCC1	20.7	/	15.5	21.4	1.7	/	/	/
C/C(=N\NC(=S)NC1CCCCC1)c1ccccc1	29.6	7.1	22.9	4.0	-5.6	/	/	/
Cc1cc(C)c(C(=O)COC(=O)Cn2c(C)csc2=O)cc1C	33.5	-3.9	23.8	19.8	10.0	/	/	/
CNC(=O)c1c(O)c2cccc3c2n(c1=O)CC3	37.1	/	-3.7	53.7*	36.8	60.0*	40.5	36.5
CC1CCCCN1S(=O)(=O)c1cccc2nonc12 (centres undefined)	-8.4	-1.0	-8.8	16.0	3.1	/	/	/
COC(=O)C(=Cc1ccccc1[N+](=O)[O-])C(=O)OC	43.8	14.5	43.5*	51.3*	20.6	62.9*	40.6	44.0	tim10-1 conf=26.7
Oc1c(N=NC(=S)Nc2ccccc2F)c2ccccc2n1Cc1ccccc1Cl	31.3	3.3	22.5	16.6	27.0	/	/	/
COC(=O)c1ccc(N2CC3CNC(=O)C2(C(=O)OC)N3C)cc1 (centres undefined)	12.6	/	8.6	8.7	-2.2	/	/	/
O=S(=O)(NCc1ccccc1)NCc1cccc(C(F)(F)F)c1	2.6	6.1	10.7	6.1	-3.5	/	/	/
C=C1/C(=C\C=C2/CCC[C@]3(C)[C@@H]([C@H](C)CCCC(C)(C)O)CC[C@@H]23)C[C@@H](O)C[C@@H]1O	49.0	2.8	47.8*	56.8*	6.0	57.8*	54.9*	36.6	tim10-1 conf=29.0
CC1(C)CC(NC(=O)c2cccc(S(=O)(=O)Nc3cccc(Cl)c3)c2)CC(C)(C)N1	-9.8	/	-10.0	16.2	-1.5	/	/	/
CCOC(=O)Nc1ccc(S(=O)(=O)NC2CCCCC2)cc1	6.8	3.4	-4.8	56.8*	-2.0	68.4*	/	/
CCOC(=O)NC(=O)CSc1ccc(S(=O)(=O)N(C)C2CCCCC2)cn1	23.7	/	10.8	17.8	-15.0	/	/	/
Nc1nc(-c2ccccc2)c(-c2ccc([N+](=O)[O-])cc2)s1	38.2	-3.7	46.4*	95.0*	26.1	97.8*	97.6*	94.7*	tim10-1 conf=16.2
CC1CCCCC1NC(=O)c1cccc(NC2=NC3CS(=O)(=O)CC3S2)c1 (centres undefined)	9.0	-9.0	7.9	1.1	5.3	/	/	/
CC(C)OCC1CC(CC(=O)Nc2ccc([N+](=O)[O-])cc2)C(=O)O1 (centres undefined)	7.7	6.6	0.0	2.3	7.8	/	/	/
COCCCNC(=S)N1CCN(c2nc(C)nc3sc4c(c23)CCCC4)CC1	30.7	10.7	6.3	12.4	19.7	/	/	/
Cc1ccc2nc(SCC(=O)NCc3ccc4c(c3)OCO4)nc(=O)n2c1	-2.5	/	3.0	18.8	-3.3	/	/	/
COCCCn1c(C(=O)N2CC(C)OC(C)C2)cc2c(=O)n3ccccc3nc21 (centres undefined)	-9.0	13.8	-32.9	16.6	-7.8	/	/	/
Cn1cc(/C(Cc2ccccc2)=N\O)c2ccccc21	-1.7	24.9	-15.8	56.3*	19.9	68.2*	37.4	42.0
N#C/C(=N/Nc1ccc(OC(F)(F)F)cc1)C(N)=S	26.2	6.6	47.5*	85.8*	25.6	96.8*	/	/	tim10-1 conf=56.5*
COc1ccc(-n2c(-c3ccc(Cl)cc3)c[nH]c2=S)cc1	19.2	-19.0	23.1	56.6*	-3.6	79.6*	50.7*	38.4
O=C(C1=C[C@H](C2CCCCC2)C[C@H](OCCCCO)O1)N1CCN(Cc2ccccc2)CC1	12.1	-5.2	18.0	13.6	6.5	/	/	/
CCCCCC(=O)N1CCN(CCN=CC2=C(O)CC(c3ccc(OC)cc3)CC2=O)CC1 (centres undefined)	12.3	22.6	0.4	54.9*	8.5	72.0*	46.5	47.9
CC(=O)NC(Cc1ccccc1C)C(=O)NC1CCN(C(=O)c2ccc(C)cc2)CC1 (centres undefined)	12.9	-4.8	7.8	10.9	4.5	/	/	/
SMILES	tim23-1 inh	NALP1 inh	tim10-1 inh	NLRP3 yeast inh	TIM10 inh	NALP3 yeast conf	Casp1 ASC ctr	NALP3 retest	others
CCCCCC(=O)N1CCN(CCN=CC2=C(O)CC(c3cccs3)CC2=O)CC1 (centres undefined)	7.5	-6.5	11.8	50.6*	16.4	64.8*	54.9*	44.2
Cc1ccc(C(=O)Nc2ccc(Br)cc2)cc1S(=O)(=O)Nc1ccccn1	-18.7	15.8	-8.7	7.3	2.4	/	/	/
O=C(Nc1ccc(N2CCCCC2)cc1)C(Cl)c1ccccc1 (centres undefined)	17.7	21.2	20.6	50.3*	19.0	55.8*	44.1	33.9
CC1CCCN(CCOc2cccc(Oc3ccccc3)c2)C1 (centres undefined)	-18.8	22.3	-37.8	50.3*	-43.3	55.8*	44.8	39.6
COC(c1ccccc1)c1nnc(CCC(=O)N(C)Cc2cccc(-n3cccn3)c2)o1 (centres undefined)	-5.8	19.8	0.5	1.9	-11.3	/	/	/
C/C(CCC12CC3CC(CC(C3)C1)C2)=N\NC(N)=S	44.8	5.6	57.8*	58.0*	4.0	50.2*	69.9*	41.4	tim10-1 conf=-10.9
CCCCCC(=O)N1CCN(CCN=CC2=C(O)CC(c3ccco3)CC2=O)CC1 (centres undefined)	19.2	-14.9	8.7	53.4*	13.8	54.4*	42.9	51.8*
COc1ccc(-c2cc3nc4ccccc4n3c(N)c2C#N)cc1	21.1	8.5	22.7	68.3*	0.9	47.3	14.8	5.9
O=S(=O)(c1ccc(Cl)cc1)n1ccc2cccnc21	16.9	-3.1	-4.3	61.5*	-7.0	61.4*	56.2*	41.5
COc1ccc(N=C2S/C(=C\c3ccc(N4CCOCC4)o3)C(=O)N2CCc2c[nH]c3ccccc23)cc1	25.5	5.9	2.1	57.2*	12.1	53.5*	/	/
Cc1ccc(C(=O)c2no[n+]([O-])c2C(=O)c2ccc(C)cc2)cc1	46.6	91.3	43.7*	58.9*	0.5	62.6*	71.7*	51.8*	tim10-1 conf=60.0*
CCN(CC)S(=O)(=O)c1cc(C)c(C)cc1Br	-31.0	-103.1	-12.3	58.2*	-47.9	54.5*	53.2*	41.1
CCNC(=S)NNC(=O)c1cc(C)nc2ccccc12	-2.1	6.5	-3.0	3.7	6.3	/	/	/
O=C(C1CCN(S(=O)(=O)c2cccc3nsnc23)CC1)N1CCn2c1nc1ccccc12	29.6	6.4	41.8*	73.9*	31.9	75.0*	66.3*	75.0*	tim10-1 conf=26.0
O=S(=O)(c1ccc(Cl)cc1)c1snnc1-c1ccccc1	30.8	14.1	12.8	60.8*	-6.5	72.5*	73.5*	66.2*
COC(=O)N[C@@H]1C[C@H]2[C@@H]3CC[C@H]4C[C@@H](OC)CC[C@]4(C)[C@H]3CC[C@]12C	28.1	/	14.0	37.0	8.1	/	/	/
CC(=O)Nc1ccc(S(=O)(=O)NNC(=O)c2cccc([N+](=O)[O-])c2)cc1	11.7	-4.6	-4.2	3.5	-0.7	/	/	/
Cc1ccc(NC(=O)Cn2cccc2)cc1C	3.0	-4.1	-24.0	12.8	5.5	/	/	/
CCc1ccc(/C=C2/C(=O)N(c3ccccc3)C(=S)N2CC(=O)OC)s1	42.1	23.9	26.6	18.8	12.2	/	/	/

High-throughput results deposited in PubChem BioAssay by Sanford-Burnham Center for Chemical Genomics.
